Source: paper PMC9911399, “Two distinct binding modes provide the RNA-binding protein RbFox with extraordinary sequence specificity”
Substitutions are numbered along the chain they refer to; changes in the protein carry UniProt numbers. The full ranking holds about 16,000 sequences; the median of “ka relative to ugcaugu” is about 0.0091, and the highest 2% start at about 0.032. For the sample, the highest values were picked, then their nearest neighbours and some sequences at random.

B1: UAUUAAG (DNA:RNA)
RNA: GGGAGACCGGAAUUCAGAUUGUCCUAUUAAGUUAAAUCCCGUCGUAGCCACCA
DNA 1: CAATCTGAATTCCGGTCTCCC
DNA 2: TGGTGGCTACGACGGGATT
B2: UCGCAGA (DNA:RNA)
RNA: B1 RNA with A26C, U27G, U28C, A30G, G31A
DNA 1: CAATCTGAATTCCGGTCTCCC
DNA 2: TGGTGGCTACGACGGGATT
B3: AUACCGG (DNA:RNA)
RNA: B1 RNA with U25A, A26U, U27A, U28C, A29C, A30G
DNA 1: CAATCTGAATTCCGGTCTCCC
DNA 2: TGGTGGCTACGACGGGATT
B4: ACGUGUU (DNA:RNA)
RNA: B1 RNA with U25A, A26C, U27G, A29G, A30U, G31U
DNA 1: CAATCTGAATTCCGGTCTCCC
DNA 2: TGGTGGCTACGACGGGATT
B5: GCAGUUG (DNA:RNA)
RNA: B1 RNA with U25G, A26C, U27A, U28G, A29U, A30U
DNA 1: CAATCTGAATTCCGGTCTCCC
DNA 2: TGGTGGCTACGACGGGATT
B6: CUGCCCG (DNA:RNA)
RNA: B1 RNA with U25C, A26U, U27G, U28C, A29C, A30C
DNA 1: CAATCTGAATTCCGGTCTCCC
DNA 2: TGGTGGCTACGACGGGATT
B7: UCGUCGU (DNA:RNA)
RNA: B1 RNA with A26C, U27G, A29C, A30G, G31U
DNA 1: CAATCTGAATTCCGGTCTCCC
DNA 2: TGGTGGCTACGACGGGATT
B8: CUGCUCG (DNA:RNA)
RNA: B1 RNA with U25C, A26U, U27G, U28C, A29U, A30C
DNA 1: CAATCTGAATTCCGGTCTCCC
DNA 2: TGGTGGCTACGACGGGATT
B9: CUGUCCG (DNA:RNA)
RNA: B1 RNA with U25C, A26U, U27G, A29C, A30C
DNA 1: CAATCTGAATTCCGGTCTCCC
DNA 2: TGGTGGCTACGACGGGATT
B10: UGCUCGU (DNA:RNA)
RNA: B1 RNA with A26G, U27C, A29C, A30G, G31U
DNA 1: CAATCTGAATTCCGGTCTCCC
DNA 2: TGGTGGCTACGACGGGATT
B11: UGCCCGU (DNA:RNA)
RNA: B1 RNA with A26G, U27C, U28C, A29C, A30G, G31U
DNA 1: CAATCTGAATTCCGGTCTCCC
DNA 2: TGGTGGCTACGACGGGATT
B12: AAAUGGU (DNA:RNA)
RNA: B1 RNA with U25A, U27A, A29G, A30G, G31U
DNA 1: CAATCTGAATTCCGGTCTCCC
DNA 2: TGGTGGCTACGACGGGATT
B13: GAUCCGC (DNA:RNA)
RNA: B1 RNA with U25G, U28C, A29C, A30G, G31C
DNA 1: CAATCTGAATTCCGGTCTCCC
DNA 2: TGGTGGCTACGACGGGATT
B14: CCACACG (DNA:RNA)
RNA: B1 RNA with U25C, A26C, U27A, U28C, A30C
DNA 1: CAATCTGAATTCCGGTCTCCC
DNA 2: TGGTGGCTACGACGGGATT
B15: CUAAGCU (DNA:RNA)
RNA: GGGAGACCGGAAUUCAGAUUGUCCCUAAGCUUUAAAUCCCGUCGUAGCCACCA
DNA 1: CAATCTGAATTCCGGTCTCCC
DNA 2: TGGTGGCTACGACGGGATT
B16: UUGUUUG (DNA:RNA)
RNA: B1 RNA with A26U, U27G, A29U, A30U
DNA 1: CAATCTGAATTCCGGTCTCCC
DNA 2: TGGTGGCTACGACGGGATT
B17: UCCUUUG (DNA:RNA)
RNA: B1 RNA with A26C, U27C, A29U, A30U
DNA 1: CAATCTGAATTCCGGTCTCCC
DNA 2: TGGTGGCTACGACGGGATT
B18: UUUGUCG (DNA:RNA)
RNA: B1 RNA with A26U, U28G, A29U, A30C
DNA 1: CAATCTGAATTCCGGTCTCCC
DNA 2: TGGTGGCTACGACGGGATT
B19: UUUGUCC (DNA:RNA)
RNA: B15 RNA with C25U, A27U, A28G, G29U, U31C
DNA 1: CAATCTGAATTCCGGTCTCCC
DNA 2: TGGTGGCTACGACGGGATT
B20: UUGUCGU (DNA:RNA)
RNA: B15 RNA with C25U, A27G, A28U, G29C, C30G
DNA 1: CAATCTGAATTCCGGTCTCCC
DNA 2: TGGTGGCTACGACGGGATT
B21: UUGUUGU (DNA:RNA)
RNA: B15 RNA with C25U, A27G, A28U, G29U, C30G
DNA 1: CAATCTGAATTCCGGTCTCCC
DNA 2: TGGTGGCTACGACGGGATT
B22: UUUUUUG (DNA:RNA)
RNA: B1 RNA with A26U, A29U, A30U
DNA 1: CAATCTGAATTCCGGTCTCCC
DNA 2: TGGTGGCTACGACGGGATT
B23: UUUGUUG (DNA:RNA)
RNA: B1 RNA with A26U, U28G, A29U, A30U
DNA 1: CAATCTGAATTCCGGTCTCCC
DNA 2: TGGTGGCTACGACGGGATT
B24: UUUUGUG (DNA:RNA)
RNA: B1 RNA with A26U, A29G, A30U
DNA 1: CAATCTGAATTCCGGTCTCCC
DNA 2: TGGTGGCTACGACGGGATT
B25: UGACACA (DNA:RNA)
RNA: B15 RNA with C25U, U26G, A28C, G29A, U31A
DNA 1: CAATCTGAATTCCGGTCTCCC
DNA 2: TGGTGGCTACGACGGGATT
B26: AAUCAAU (DNA:RNA)
RNA: B1 RNA with U25A, U28C, G31U
DNA 1: CAATCTGAATTCCGGTCTCCC
DNA 2: TGGTGGCTACGACGGGATT
B27: GAAAAUG (DNA:RNA)
RNA: B1 RNA with U25G, U27A, U28A, A30U
DNA 1: CAATCTGAATTCCGGTCTCCC
DNA 2: TGGTGGCTACGACGGGATT
B28: CCUGCUU (DNA:RNA)
RNA: B15 RNA with U26C, A27U, A28G, G29C, C30U
DNA 1: CAATCTGAATTCCGGTCTCCC
DNA 2: TGGTGGCTACGACGGGATT
B29: AUGUAGU (DNA:RNA)
RNA: B15 RNA with C25A, A27G, A28U, G29A, C30G
DNA 1: CAATCTGAATTCCGGTCTCCC
DNA 2: TGGTGGCTACGACGGGATT
B30: UAUUUGU (DNA:RNA)
RNA: B1 RNA with A29U, A30G, G31U
DNA 1: CAATCTGAATTCCGGTCTCCC
DNA 2: TGGTGGCTACGACGGGATT
B31: CACGCGU (DNA:RNA)
RNA: B15 RNA with U26A, A27C, A28G, G29C, C30G
DNA 1: CAATCTGAATTCCGGTCTCCC
DNA 2: TGGTGGCTACGACGGGATT

target: T1, RBFOX1 RRM (Homo sapiens, UniProt Q9NWB1 109-208); experiment: EMSA; HiTS-Eq, 1 nM pool, 10 min; buffer printed only for the single-RNA assays: 10 mM Tris pH 7.5, 150 mM NaCl, 3.4 mM EDTA, 0.001% NP-40, 30 C; conditions: tags: His6 N-terminal (pET28a); label: 5' 32P
T1 sequence: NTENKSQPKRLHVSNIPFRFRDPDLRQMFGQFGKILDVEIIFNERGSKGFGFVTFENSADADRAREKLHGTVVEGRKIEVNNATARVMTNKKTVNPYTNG
Procedure, shortened: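 Purified wild-type or mutant RbFox RRM at increasing concentrations was equilibrated with 1 nM of 5′-radiolabelled RNA carrying 7 randomized nucleotides for 10 min in 50 µL. Unbound RNA was separated by 8% native PAGE and sequenced. Relative association constants came from read-count changes of each RNA species compared with the control reaction, normalised to the cognate motif.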

Binder | binding signal
B1 | 0.0136 KA relative to UGCAUGU
B2 | 0.013 KA relative to UGCAUGU
B3 | 0.00158 KA relative to UGCAUGU
B4 | 0.0131 KA relative to UGCAUGU
B5 | 0.0127 KA relative to UGCAUGU
B6 | 0.0183 KA relative to UGCAUGU
B7 | 0.0184 KA relative to UGCAUGU
B8 | 0.0406 KA relative to UGCAUGU
B9 | 0.0164 KA relative to UGCAUGU
B10 | 0.0359 KA relative to UGCAUGU
B11 | 0.0214 KA relative to UGCAUGU
B12 | 0.00783 KA relative to UGCAUGU
B13 | 0.0132 KA relative to UGCAUGU
B14 | 0.0022 KA relative to UGCAUGU
B15 | 0.00577 KA relative to UGCAUGU
B16 | 0.0392 KA relative to UGCAUGU

Binder | binding signal
B17 | 0.0195 KA relative to UGCAUGU
B18 | 0.0272 KA relative to UGCAUGU
B19 | 0.0149 KA relative to UGCAUGU
B20 | 0.0256 KA relative to UGCAUGU
B21 | 0.0241 KA relative to UGCAUGU
B22 | 0.0341 KA relative to UGCAUGU
B23 | 0.0349 KA relative to UGCAUGU
B24 | 0.0302 KA relative to UGCAUGU
B25 | 0.00643 KA relative to UGCAUGU
B26 | 0.000959 KA relative to UGCAUGU
B27 | 0.00709 KA relative to UGCAUGU
B28 | 0.0137 KA relative to UGCAUGU
B29 | 0.00813 KA relative to UGCAUGU
B30 | 0.0237 KA relative to UGCAUGU
B31 | 0.00634 KA relative to UGCAUGU
